The values below come from paper PMC7862700, “An all-to-all approach to the identification of sequence-specific readers for epigenetic DNA modifications on cytosine”.

Holding throughout (assay): DAPPL (digital affinity profiling via proximity ligation, sequencing); 10 mM Tris-HCl pH 7.5, 50 mM NaCl, 1 mM DTT, 4% glycerol, room temperature, 30 min; GST-TFs on glutathione beads, 16-mer random dsDNA library, 0.1% formaldehyde crosslink after washing; high values mean tight binding
Holding throughout (details): protein: recombinant; tags: N-terminal GST; dsDNA, one strand shown

Test [1] deals with T1, ERF (Homo sapiens, UniProt P50548 1-548).
T1 sequence: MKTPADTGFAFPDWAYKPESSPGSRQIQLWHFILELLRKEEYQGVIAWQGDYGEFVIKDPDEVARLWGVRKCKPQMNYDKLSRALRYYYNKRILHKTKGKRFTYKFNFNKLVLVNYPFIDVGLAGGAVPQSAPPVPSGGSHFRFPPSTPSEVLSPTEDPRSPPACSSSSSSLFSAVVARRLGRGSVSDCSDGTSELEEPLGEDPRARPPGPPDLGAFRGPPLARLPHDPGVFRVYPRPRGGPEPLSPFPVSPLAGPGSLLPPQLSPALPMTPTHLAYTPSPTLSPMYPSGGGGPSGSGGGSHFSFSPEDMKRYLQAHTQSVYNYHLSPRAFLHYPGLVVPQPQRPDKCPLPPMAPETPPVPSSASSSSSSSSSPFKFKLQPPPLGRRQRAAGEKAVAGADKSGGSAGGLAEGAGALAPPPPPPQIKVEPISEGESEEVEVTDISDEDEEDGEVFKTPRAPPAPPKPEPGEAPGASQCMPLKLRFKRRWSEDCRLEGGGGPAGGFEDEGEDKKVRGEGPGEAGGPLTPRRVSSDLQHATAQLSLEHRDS
Summed up: (§1)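 Sequencing on an Illumina NextSeq500 followed washing, crosslinking with 0.1% formaldehyde, proximity ligation (BsaI/T4 ligase, 1 h, 37 °C) and PCR amplification of pools that had been incubated for 30 min at room temperature with 200 nmole of a random double-stranded 16-mer DNA library in Tris/NaCl/DTT/glycerol buffer. Each pool held DNA-barcoded human transcription factors, expressed in yeast as GST fusions and captured on glutathione beads, plus a tag-only sample. Binding signal is a hexamer's read frequency for a factor divided by its frequency in the tag-only sample.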

Test [2] has as its target T2, ETV3L (Homo sapiens, UniProt Q6ZN32 1-361).
T2 sequence: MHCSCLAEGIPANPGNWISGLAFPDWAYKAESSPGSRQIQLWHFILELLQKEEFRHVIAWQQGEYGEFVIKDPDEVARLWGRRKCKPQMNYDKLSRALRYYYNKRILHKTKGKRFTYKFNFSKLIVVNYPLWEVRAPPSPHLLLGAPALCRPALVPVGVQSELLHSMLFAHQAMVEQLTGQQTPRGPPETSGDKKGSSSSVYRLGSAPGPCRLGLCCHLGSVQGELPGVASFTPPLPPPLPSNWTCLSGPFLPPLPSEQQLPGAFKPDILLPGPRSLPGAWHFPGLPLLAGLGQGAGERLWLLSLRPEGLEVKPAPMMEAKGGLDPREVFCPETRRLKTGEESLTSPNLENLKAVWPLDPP
Put shortly: as §1

Test [3] addresses T3, ETS2 (Homo sapiens, UniProt P15036 1-469).
T3 sequence: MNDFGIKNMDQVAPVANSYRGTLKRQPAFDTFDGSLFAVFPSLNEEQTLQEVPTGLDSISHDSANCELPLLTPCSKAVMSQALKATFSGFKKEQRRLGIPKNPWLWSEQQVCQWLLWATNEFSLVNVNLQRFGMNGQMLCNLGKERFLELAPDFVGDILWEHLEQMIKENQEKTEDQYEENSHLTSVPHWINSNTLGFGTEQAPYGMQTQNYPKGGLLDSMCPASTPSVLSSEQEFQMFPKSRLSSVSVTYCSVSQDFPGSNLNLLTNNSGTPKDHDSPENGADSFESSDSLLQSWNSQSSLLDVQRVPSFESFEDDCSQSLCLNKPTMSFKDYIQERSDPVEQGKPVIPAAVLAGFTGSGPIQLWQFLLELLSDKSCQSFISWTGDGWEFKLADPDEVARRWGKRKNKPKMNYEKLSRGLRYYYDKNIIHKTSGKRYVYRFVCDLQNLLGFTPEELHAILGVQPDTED
Put shortly: as §1

Test [4] has as its target T4, SPDEF (Homo sapiens, UniProt O95238 1-335).
T4 sequence: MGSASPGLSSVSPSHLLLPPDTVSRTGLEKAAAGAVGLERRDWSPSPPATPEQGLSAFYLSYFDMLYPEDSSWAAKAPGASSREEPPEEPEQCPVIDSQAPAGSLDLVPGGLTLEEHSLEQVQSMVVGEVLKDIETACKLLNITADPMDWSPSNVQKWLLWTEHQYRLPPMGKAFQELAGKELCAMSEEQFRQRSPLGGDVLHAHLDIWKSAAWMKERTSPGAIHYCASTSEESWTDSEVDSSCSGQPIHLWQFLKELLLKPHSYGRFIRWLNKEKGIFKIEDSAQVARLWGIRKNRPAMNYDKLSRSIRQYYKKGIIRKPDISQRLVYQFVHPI
Summed up:
as §1

Test [5] has as its target T5, ETV7 (Homo sapiens, UniProt Q9Y603 1-341).
T5 sequence: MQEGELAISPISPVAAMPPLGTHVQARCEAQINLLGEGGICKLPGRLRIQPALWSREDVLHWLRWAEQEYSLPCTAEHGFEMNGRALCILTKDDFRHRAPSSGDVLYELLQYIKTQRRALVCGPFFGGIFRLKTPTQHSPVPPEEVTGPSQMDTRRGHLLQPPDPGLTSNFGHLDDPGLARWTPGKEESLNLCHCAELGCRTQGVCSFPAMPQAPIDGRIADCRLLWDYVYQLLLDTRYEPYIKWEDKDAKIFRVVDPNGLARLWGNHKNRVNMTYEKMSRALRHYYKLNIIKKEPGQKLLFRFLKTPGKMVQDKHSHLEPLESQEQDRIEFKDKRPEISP
Put shortly:
as §1

The target of test [6] is T6, ELF5 (Homo sapiens, UniProt Q9UKW6-2 1-255).
T6 sequence: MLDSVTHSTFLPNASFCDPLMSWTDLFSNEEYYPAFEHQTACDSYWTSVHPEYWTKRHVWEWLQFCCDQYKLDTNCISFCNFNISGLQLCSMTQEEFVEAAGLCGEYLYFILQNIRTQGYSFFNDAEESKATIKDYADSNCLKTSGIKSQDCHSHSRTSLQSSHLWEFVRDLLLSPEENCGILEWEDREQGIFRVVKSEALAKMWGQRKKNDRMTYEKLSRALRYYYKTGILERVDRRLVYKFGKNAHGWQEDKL
Put shortly: as §1

Test [7] deals with T7, ETV3 (Homo sapiens, UniProt P41162-2 1-143).
T7 sequence: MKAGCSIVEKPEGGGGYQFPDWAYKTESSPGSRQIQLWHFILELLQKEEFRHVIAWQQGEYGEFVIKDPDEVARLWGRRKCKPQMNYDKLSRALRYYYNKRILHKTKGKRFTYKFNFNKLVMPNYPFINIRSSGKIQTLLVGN
Put shortly: as §1

Test [8] concerns the target ETV6 (Homo sapiens, UniProt P41212 1-452). Put shortly:
as §1

Sequence of ETV6 (P41212 whole entry): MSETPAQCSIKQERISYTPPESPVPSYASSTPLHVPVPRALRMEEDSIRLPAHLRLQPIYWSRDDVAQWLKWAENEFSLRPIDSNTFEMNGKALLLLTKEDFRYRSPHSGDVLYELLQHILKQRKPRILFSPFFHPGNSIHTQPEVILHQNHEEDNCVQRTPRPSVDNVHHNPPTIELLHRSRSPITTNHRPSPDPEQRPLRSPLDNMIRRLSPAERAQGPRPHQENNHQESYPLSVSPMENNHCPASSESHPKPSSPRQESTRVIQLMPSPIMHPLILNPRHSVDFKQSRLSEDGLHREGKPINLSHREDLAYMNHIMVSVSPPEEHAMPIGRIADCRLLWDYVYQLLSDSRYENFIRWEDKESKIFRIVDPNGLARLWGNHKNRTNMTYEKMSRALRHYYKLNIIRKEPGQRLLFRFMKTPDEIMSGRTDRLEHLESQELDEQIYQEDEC

For the sequence TCCGGG, the binding signal is 1.38 fold enrichment (6-mer frequency, TF over GST control) in test [1]; 1.4 fold enrichment (6-mer frequency, TF over GST control) in test [2]; 1.67 fold enrichment (6-mer frequency, TF over GST control) in test [3]; 2.46 fold enrichment (6-mer frequency, TF over GST control) in test [4]; 1.44 fold enrichment (6-mer frequency, TF over GST control) in test [5]; 2.39 fold enrichment (6-mer frequency, TF over GST control) in test [6]. For the same sequence, the binding signal in test [7] was 1.71 fold enrichment (6-mer frequency, TF over GST control); in test [8], 1.77 fold enrichment (6-mer frequency, TF over GST control).
For TTTTTA, the binding signal in test [1] was 1.26 fold enrichment (6-mer frequency, TF over GST control); in test [2], 1.29 fold enrichment (6-mer frequency, TF over GST control); in test [3], 1.34 fold enrichment (6-mer frequency, TF over GST control); in test [4], 1.29 fold enrichment (6-mer frequency, TF over GST control); in test [5], 1.35 fold enrichment (6-mer frequency, TF over GST control); in test [6], 1.27 fold enrichment (6-mer frequency, TF over GST control). Besides, the binding signal in test [7] was 1.4 fold enrichment (6-mer frequency, TF over GST control); in test [8], 1.33 fold enrichment (6-mer frequency, TF over GST control).
Consider GTCCCT, for which the binding signal in test [1] was 1.22 fold enrichment (6-mer frequency, TF over GST control); in test [2] it was 1.16 fold enrichment (6-mer frequency, TF over GST control); in test [3], 1.31 fold enrichment (6-mer frequency, TF over GST control); in test [4], 1.37 fold enrichment (6-mer frequency, TF over GST control); in test [5], 1.22 fold enrichment (6-mer frequency, TF over GST control); in test [6] it was 1.23 fold enrichment (6-mer frequency, TF over GST control). Moreover, the binding signal in test [7] is 1.26 fold enrichment (6-mer frequency, TF over GST control); in test [8] it was 1.21 fold enrichment (6-mer frequency, TF over GST control).
For GTTTAC, the binding signal in test [1] was 1.12 fold enrichment (6-mer frequency, TF over GST control); in test [2], 1.12 fold enrichment (6-mer frequency, TF over GST control); in test [3], 1.13 fold enrichment (6-mer frequency, TF over GST control); in test [4], 1.12 fold enrichment (6-mer frequency, TF over GST control); in test [5] it was 1.22 fold enrichment (6-mer frequency, TF over GST control); in test [6], 1.13 fold enrichment (6-mer frequency, TF over GST control). Further, the binding signal in test [7] is 1.07 fold enrichment (6-mer frequency, TF over GST control); in test [8] it was 1.19 fold enrichment (6-mer frequency, TF over GST control).
On to CCGGTA, for which the binding signal was 1.4 fold enrichment (6-mer frequency, TF over GST control) in test [1]; 1.46 fold enrichment (6-mer frequency, TF over GST control) in test [2]; 1.54 fold enrichment (6-mer frequency, TF over GST control) in test [3]; 1.96 fold enrichment (6-mer frequency, TF over GST control) in test [4]; 1.35 fold enrichment (6-mer frequency, TF over GST control) in test [5]; 1.83 fold enrichment (6-mer frequency, TF over GST control) in test [6]. Moreover, the binding signal was 1.68 fold enrichment (6-mer frequency, TF over GST control) in test [7] and 1.65 fold enrichment (6-mer frequency, TF over GST control) in test [8].
With CAGCTT, the binding signal is 1.28 fold enrichment (6-mer frequency, TF over GST control) in test [1]; 1.2 fold enrichment (6-mer frequency, TF over GST control) in test [2]; 1.21 fold enrichment (6-mer frequency, TF over GST control) in test [3]; 1.24 fold enrichment (6-mer frequency, TF over GST control) in test [4]; 1.15 fold enrichment (6-mer frequency, TF over GST control) in test [5]; 1.11 fold enrichment (6-mer frequency, TF over GST control) in test [6]. For the same sequence, the binding signal in test [7] was 1.21 fold enrichment (6-mer frequency, TF over GST control); in test [8] it was 1.11 fold enrichment (6-mer frequency, TF over GST control).
In the case of CCGCCA, the binding signal in test [1] was 1.36 fold enrichment (6-mer frequency, TF over GST control); in test [2], 1.33 fold enrichment (6-mer frequency, TF over GST control); in test [3], 1.22 fold enrichment (6-mer frequency, TF over GST control); in test [4], 1.29 fold enrichment (6-mer frequency, TF over GST control); in test [5] it was 1.26 fold enrichment (6-mer frequency, TF over GST control); in test [6], 1.47 fold enrichment (6-mer frequency, TF over GST control). For the same sequence, the binding signal in test [7] is 1.43 fold enrichment (6-mer frequency, TF over GST control); in test [8] it was 1.26 fold enrichment (6-mer frequency, TF over GST control).
Take GCTTAT: the binding signal is 1.31 fold enrichment (6-mer frequency, TF over GST control) in test [1]; 1.23 fold enrichment (6-mer frequency, TF over GST control) in test [2]; 1.36 fold enrichment (6-mer frequency, TF over GST control) in test [3]; 1.43 fold enrichment (6-mer frequency, TF over GST control) in test [4]; 1.43 fold enrichment (6-mer frequency, TF over GST control) in test [5]; 1.15 fold enrichment (6-mer frequency, TF over GST control) in test [6]. Further, the binding signal in test [7] was 1.2 fold enrichment (6-mer frequency, TF over GST control); in test [8] it was 1.23 fold enrichment (6-mer frequency, TF over GST control).
